D2 ag-1 = D2 dopamine receptor (human) agonism; P14416; HEK293 T-REx D2 cells, calcium flux agonist mode; activation, % at 2 µM; hit rate 0.53% among 340,000; AID 485358;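 active = activation over 3 SD above normal in the single-dose calcium agonist read, cut at about 30% in these data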; also: 0% is about no effect
Target sequence (P14416 whole entry, looked up): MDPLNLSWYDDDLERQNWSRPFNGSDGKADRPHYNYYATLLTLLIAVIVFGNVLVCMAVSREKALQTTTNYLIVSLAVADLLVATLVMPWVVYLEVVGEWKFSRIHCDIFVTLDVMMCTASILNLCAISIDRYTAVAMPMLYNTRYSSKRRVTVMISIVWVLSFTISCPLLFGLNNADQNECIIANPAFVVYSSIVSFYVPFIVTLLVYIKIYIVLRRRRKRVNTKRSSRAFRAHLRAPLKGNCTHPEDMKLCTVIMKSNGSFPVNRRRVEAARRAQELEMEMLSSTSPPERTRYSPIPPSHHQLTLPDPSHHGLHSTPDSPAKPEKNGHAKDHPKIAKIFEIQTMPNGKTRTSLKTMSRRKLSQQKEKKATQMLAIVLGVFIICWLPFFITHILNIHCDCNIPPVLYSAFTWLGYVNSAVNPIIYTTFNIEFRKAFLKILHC
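Agonism is scored from calcium flux in a force-coupled, inducible HEK293 cell line expressing D2, read kinetically for 180 s after compound addition against dopamine controls.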
D2 PAM-1 = potentiates the human D2 dopamine receptor allosterically; hit rate 0.23% among 360,000; DiscoveRx D2 beta-arrestin cells, luminescence, 90 min; 100% = 57 uM dopamine signal; potentiation, % (no concentration beside the values); in the data active = potentiation above about 50%; inconclusive = mostly about 30% to 49%
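PathHunter beta-arrestin assay in DiscoveRx D2 cells. Compounds were added with an EC20 of dopamine (50 nM final) for 90 min at 37 deg C. Luminescence was read 1 h after detection reagent, with 57 uM dopamine as the EC100 control.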
D2 PAM-2 = positively modulates the human D2 dopamine receptor allosterically; P14416; HEK293 T-REx D2, calcium flux, EC20 dopamine potentiation; potentiation, % at 10 µM; hit rate 0.34% among 340,000; AID 485347;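 active = potentiation over 3 SD above the plate norm, cut at about 30% in these data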; also: 0% is about no effect
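Primary screen. Calcium kinetics in induced HEK293 T-REx D2 cells: compound pre-addition 180 s, EC20 dopamine, 180 s more.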
D2 antag = D2 dopamine receptor (human) antagonism; inhibition, % at 10 µM; AID 485344; P14416; hit rate 2% among 340,000; HEK293 TREx D2 cells, calcium flux, dopamine EC80; in the data active = inhibition above about 30%; inactive = below that, where a call was filed; also: 0% is about no effect
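HEK293 T-REx D2 cells, tet-induced, calcium dye no-wash. Cpd pintool add, 180 s kinetic, then EC80 DA, 180 s kinetic. Ca flux read.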
D2 ag-2 = human D2 receptor agonism in beta-arrestin assay; P14416; DiscoveRx PathHunter D2 beta-arrestin, luminescence, 90 min; 100% = 57 uM dopamine signal; hit rate 0.084% among 360,000; activation, % (test concentration not listed); in the data active = activation above about 40%; inconclusive = between about 15% and that limit
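Agonist mode: compounds alone added to overnight-plated D2 PathHunter cells for 90 min at 37 C, with 57 uM final dopamine (EC100) defining full response. Beta-arrestin recruitment detected by chemiluminescent reagent, read after 1 h at ambient temperature.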
The depositor's hits bear a star; ? = inconclusive; nt = no result shown. Most compounds without a hit are left out; they make up all but 2.4% or so of the library.

SMILES | D2 ag-1 | D2 PAM-1 | D2 PAM-2 | D2 antag | D2 ag-2
CCOC(=O)C(Cc1cc(C(C)=O)ccc1OCC)C(=O)OCC | 0 | -24 | -1 | 14 | -10
CCCCNC(=O)N1CCOCCOCCN(C(=O)NCCCC)CCOCCOCC1 | 3 | 5 | nt | 32* | -1
COc1ccc(S(=O)(=O)N2CCC(C(=O)NCc3ccc(C)cc3)CC2)cc1 | 0 | -8 | -1 | 34* | -4
Cc1ccc(Nc2nc3ccccc3nc2Nc2c(C)n(C)n(-c3ccccc3)c2=O)cc1 | 1 | -4 | -10 | -2 | -2
CN(Cc1ccccc1)c1nnc(NC(=O)Nc2cccc(Br)c2)s1 | -2 | nt | -13 | nt | nt
N#Cc1cc2ccccc2nc1SCc1cccnc1 | 0 | -9 | -7 | 30* | 4
CCN(Cc1ccccc1)S(=O)(=O)c1ccc(F)c(C(=O)Nc2ccc(C(C)C)cc2)c1 | -1 | nt | 15 | nt | nt
CCc1ccc(CNC(=O)c2ccc(CS(=O)(=O)Cc3ccccc3C)o2)cc1 | 0 | nt | 2 | nt | nt
O=C(Nc1ccnn1C1CCN(Cc2ccccc2)CC1)c1ccccc1Cl | -1 | -25 | -24 | 7 | -7
O=C(COC(=O)/C=C/c1ccco1)NCc1ccccc1Cl | 0 | 0 | 9 | 33* | -2
O=C(NCCCN1CCCC1=O)Nc1ccc(Cl)cc1 | nt | -7 | nt | nt | 0
CCN1CCN(CCOCCOc2ccccc2-c2ccccc2)CC1 | -1 | nt | -19 | 60* | nt
Cc1[nH]c2ccccc2c1C1(O)C(=O)N(Cc2ccccc2)c2ccc(Br)cc21 (configuration not stated) | 0 | nt | 9 | nt | nt
OC(CCN1CCCCC1)(c1ccccc1)C1CCCCC1 (configuration not stated) | -1 | -38 | -25 | 46* | -4
CCCCCOc1ccc(C(=O)Nc2ccc(N3CCOCC3)cc2N2CCOCC2)cc1 | 0 | -2 | 78* | -12 | -2
Cc1ccc(C(=O)N/N=C\c2ccccc2[N+](=O)[O-])cn1 | -1 | -9 | nt | -4 | -6
Cc1ccc(CNCCCSc2nc(C)cc(C)n2)cc1 | 0 | -3 | -14 | 63* | -4
CC1CCCCN1C(=O)Cn1nnc(-c2cccnc2)n1 (configuration not stated) | 1 | -4 | -2 | 32* | -1
CCOc1cc(C(=O)NCCN2CCOCC2)cc(OCC)c1OCC | -2 | -13 | 42* | 18 | -3
CCn1c(=O)c([N+](=O)[O-])c(NCCN(C)C)c2ccccc21 | 0 | -15 | -21 | 59* | 5
O=C(O)CCC(=O)NNC(=O)CCC(=O)Nc1ccccc1 | 0 | -3 | -5 | 40* | -1
COc1ccc(-c2cnc(C)o2)cc1S(=O)(=O)Nc1c(C)cc(C)cc1C | nt | nt | -4 | nt | nt
COC(=O)C1CCN(S(C)(=O)=O)CC1 | 1 | -4 | 42* | -15 | -4
O=C(O)CCCn1cc(NC(=O)COc2ccc([N+](=O)[O-])cc2)cn1 | 0 | -1 | 31* | -6 | -1
CCOC(=O)c1c(NC(=O)CC)sc2c1CCN(Cc1ccccc1)C2 | 8 | -17 | 5 | -13 | -6
SMILES | D2 ag-1 | D2 PAM-1 | D2 PAM-2 | D2 antag | D2 ag-2
COCCNC(=O)c1cccc(OC2CCN(Cc3cccc(C(C)=O)c3)CC2)c1 | 1 | -2 | -6 | 6 | -6
CCN(CC)c1ccc2cc(C(=O)Nc3ccccn3)c(=O)oc2c1 | 39* | 0 | 5 | 2 | 0
OC(CNCC1COc2ccccc2O1)COCc1cccs1 (configuration not stated) | 0 | -14 | -35 | 31* | -3
COc1ccccc1NC(=O)Nc1nc(CC(=O)Nc2cccc(F)c2)cs1 | -1 | -13 | 19 | -20 | 7
S=C(NCCc1ccccc1)N1CCn2cccc2C1c1cccnc1 (configuration not stated) | 0 | -19 | -17 | 37* | -3
CCc1sc(C(=O)Nc2cc(Cl)ccc2N2CCCCC2)cc1C | -1 | -2 | -1 | 6 | -1
NCCc1nnc(SCc2ccc(Cl)cc2)o1 | 0 | nt | 18 | nt | nt
Cc1ccc(C(=O)c2oc3ccccc3c2NC(=O)Cc2ccccc2)cc1 | 1 | nt | -1 | nt | nt
CCS(=O)(=O)c1ncc(N(Cc2ccccc2)Cc2ccco2)c(C(=O)Nc2ccc(C)c(C)c2)n1 | 2 | nt | 12 | nt | nt
CCOCCCNC(=O)C(c1ccc(OC)cc1)N(Cc1cccs1)C(=O)c1ccc(NC(C)=O)cc1 (configuration not stated) | 0 | nt | -5 | nt | nt
CC1=C(C(=O)OCC2CCCO2)C(c2coc3ccc(C)cc3c2=O)C2=C(CCCC2=O)N1 (configuration not stated) | 0 | -6 | 31* | -5 | -4
CC1(C)CC(=O)C2=C(C1)N1C(=C(C#N)C2c2ccccc2Cl)N=C(N)c2ccccc21 (configuration not stated) | 0 | -3 | -11 | 36* | 7
COc1ccccc1CNC(=O)C1CCN(Cc2nc(-c3ccc(OC)c(OC)c3)oc2C)CC1 | -1 | nt | 13 | nt | nt
CCc1cccc(NC(=O)c2ccc3c(c2)N(Cc2cccc(Cl)c2)C(=O)c2ccccc2S3=O)c1 (configuration not stated) | 0 | nt | 0 | nt | nt
c1ccc(CN2CCC(Nc3nc(-c4cccnc4)nc4ccccc34)CC2)cc1 | 0 | -47 | -22 | 49* | -5
Cc1ccc(-c2nnc(N(C)C(=O)c3cccnc3)s2)cc1 | 0 | 12 | 38* | 4 | 3
O=C(CSc1nc(C2CC2)nc2ccccc12)N1c2ccccc2Sc2ccc(C(F)(F)F)cc21 | 1 | 60* | -9 | 4 | 4
CCOC(=O)c1sc(=S)n(-c2ccc(C)cc2)c1SC | 1 | -7 | 14 | 48* | -5
CC(CSc1nnnn1-c1ccccc1)Cn1c(N2CCCC2)nc2c1c(=O)[nH]c(=O)n2C (configuration not stated) | 1 | -11 | 6 | -10 | -4
O=C(Cn1ncc2c3ccccc3n(Cc3cccc(Cl)c3)c2c1=O)NCc1cccs1 | 0 | nt | 1 | nt | nt
O=C1CSC(=Nc2cccc([N+](=O)[O-])c2)N1 | 1 | -11 | -6 | 43* | -6
COc1cc(C2c3c(oc4ccccc4c3=O)C(=O)N2Cc2ccc(C)cc2)ccc1O (configuration not stated) | -1 | nt | -10 | nt | nt
COc1cc(C(=O)O/N=C(\N)c2ccc([N+](=O)[O-])cc2)cc(OC)c1OC | 1 | 15 | -6 | 13 | 8
CCOC(=O)c1ccc(NC(=O)Cn2ncc3c(C)n(Cc4ccccc4F)c(C)c3c2=O)cc1 | 0 | nt | 1 | nt | nt
Brc1ccc(Oc2ncc(CN3CCN(c4ccccc4)CC3)s2)cc1 | 0 | -2 | -6 | -4 | 45*
N/C(=N\OC(=O)c1cccc(Cl)c1)c1ccncc1 | 0 | 16 | 4 | -1 | ?
Oc1cccc(-c2nc3ncccn3c2Nc2cccc(C(F)(F)F)c2)c1 | 0 | nt | 16 | nt | nt
CCOC(=O)CCCCCN1C(=O)c2cccc3cccc(c23)C1=O | -1 | 1 | 30* | 3 | 2
COc1cc(C(=O)NCC(=O)N/N=C/c2ccc(-c3ccc([N+](=O)[O-])cc3)o2)cc(OC)c1OC | -1 | 4 | -4 | -16 | 5
c1ccc(Cc2cc[n+](Cc3ccccn3)cc2)cc1 | 0 | -2 | 9 | 42* | -2
